Test results: PubChem BioAssay
Values without a mark were called inactive. The source made the active and inactive calls.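 Rule for the calls: active = compounds that lower survival of DLD-1 colon cancer cells in the luminescence readout, no cutoff given; inactive = the rest.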

Experiment: NPC library primary testing for decreased DLD-1 cell viability via CellTiter-Glo (AID 1117346)
Conditions: DLD-1 viability, CellTiter-Glo luminescence; at 20 µM (top of the series)

First: Cc1cc2c(OCC(CNC(C)(C)C)OC(=O)c3ccccc3)cccc2[nH]1 (stereo unspecified)
Second: CCC(C)(CN(C)C)OC(=O)c1ccccc1 (stereo unspecified)
The viability decrease (inhibition) of the first is lower: -25.2% for the first, -17.6% for the second.

Going from `CC(CNC1CCCCC1)OC(=O)c1ccccc1` (stereo unspecified) to `OC(CCCN1CCCCC1)(c1ccccc1)c1ccccc1`, the viability decrease (inhibition) rises from -10.5% to -3.8%.

Going from `C[C@]12CC[C@H]3[C@@H](CCC4=CC(=O)CC[C@@]43C)[C@@H]1CC[C@@H]2C(=O)CO` to `CC1(C)CC1C(=O)NC(=CCCCCSCC(N)C(=O)O)C(=O)O` (stereo unspecified), the viability decrease (inhibition) falls from 8.8% to -4%.

First: CCc1cccc(CC)c1NC(=O)CN(CC(=O)O)CC(=O)O
Second: C/C(=C(\CCOP(=O)(O)O)SC(=O)c1ccccc1)N(C=O)Cc1cnc(C)nc1N
The viability decrease (inhibition) of the first is higher: 1.77% for the first, -1% for the second.

First: CCC(=O)c1ccc(O)cc1
Second: O=C(O)CCc1nc2ccccc2[nH]1
The viability decrease (inhibition) of the first is higher: 25.2% for the first, 5.2% for the second.

First: FCOC(C(F)(F)F)C(F)(F)F
Second: COc1ccccc1Oc1c(NS(=O)(=O)c2ccc(C(C)(C)C)cc2)nc(-c2ncccn2)nc1OCCO
The viability decrease (inhibition) of the first is lower: 7.5% for the first, 16.8% for the second.

First: OC[C@@H](O)[C@@H](O[C@@H]1O[C@H](CO)[C@H](O)[C@H](O)[C@H]1O)[C@H](O)[C@@H](O)CO
Second: CC[N+](C)(CC)CCOC(=O)C1c2ccccc2Oc2ccccc21
The viability decrease (inhibition) of the first is higher: 3.4% for the first, -6.1% for the second.

`NS(=O)(=O)c1cc(C(=O)O)cc(N2CCCC2)c1Oc1ccccc1` showed a viability decrease (inhibition) of -15.4%.

With `CN1CCN(CCCN2c3ccccc3Sc3ccc(S(=O)(=O)N(C)C)cc32)CC1` the viability decrease (inhibition) was 95% (active).
